From PubChem BioAssay (NCI)
The panel holds about 79,000 compounds, 15% with a hit somewhere; the sample as a whole holds those more often. No stated cut-off is given here; in the data, active means growth inhibition above about 70%; inactive means the rest.

How the values were obtained:
[1] = NCI Yeast Anticancer Drug Screen. Data for the rad50 strain (AID 155);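 further: 0% = growth of vehicle-only cultures of the same strain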; conditions: S. cerevisiae rad50 strain growth inhibition; at 50.0 µM; stronger effect = higher value
Procedure, shortened: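 Yeast carrying a defined DNA repair defect were exposed to test compounds, and growth was compared with vehicle-treated controls to give percent inhibition.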

[2] = NCI Yeast Anticancer Drug Screen. Data for the mec2-1 strain (AID 157); conditions: S. cerevisiae mec2-1 strain, at 50.0 µM, stronger effect = higher value
Procedure, shortened: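 Compounds were applied to mec2-1 yeast cells. Their growth was then compared with that of vehicle-treated cultures to give growth inhibition.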

[3] = NCI Yeast Anticancer Drug Screen. Data for the sgs1 mgt1 strain (AID 161);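 further: 0% = growth of cultures given vehicle only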; conditions: S. cerevisiae sgs1 mgt1 strain, at 50.0 µM, stronger effect = higher value
Procedure, shortened: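 Percent growth inhibition was derived by comparing compound-exposed mutant yeast with vehicle-exposed cultures. The strain carries alterations in DNA damage repair.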

[4] = NCI Yeast Anticancer Drug Screen. Data for the cln2 rad14 strain (AID 165);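 further: 0% = growth equal to vehicle treated cultures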; conditions: S. cerevisiae cln2 rad14 strain, at 50.0 µM, stronger effect = higher value
Procedure, shortened: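 Strain: cln2 rad14 yeast, altered in cell cycle control and DNA damage repair. Read-out: growth inhibition vs vehicle.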

[5] = NCI Yeast Anticancer Drug Screen. Data for the bub3 strain (AID 167); conditions: S. cerevisiae bub3 mutant strain, at 50.0 µM, stronger effect = higher value
Procedure, shortened: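 Compounds were applied to a genetically altered yeast strain carrying a cell-cycle control defect. Growth inhibition was scored against vehicle-treated controls.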

[6] = NCI Yeast Anticancer Drug Screen. Data for the mlh1 rad18 strain (AID 175); conditions: S. cerevisiae mlh1 rad18 strain growth inhibition; at 50.0 µM; stronger effect = higher value
Procedure, shortened: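 A repair-deficient yeast strain is exposed to test compound, and growth is scored relative to vehicle-treated controls.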

Measured: growth inhibition

COc1cc2c(cc1OC)C(=O)CC2
inactive: [1] -12.7% | [2] -10.9% | [3] -19.7% | [4] -5.25% | [5] -4.2% | [6] 0.15%

O=[N+]([O-])c1ccc(OC(=S)N2CCOCC2)cc1
inactive: [1] -7.05% | [2] 9.3% | [3] -8.3% | [4] 0.15% | [5] -10.2% | [6] -0.65%

CC(=O)OC1[C@@H](OC(C)=O)[C@H](OC(C)=O)C2(CO2)[C@H](OC(C)=O)[C@H]1OC(C)=O (some centres not stated)
inactive: [1] -7.05% | [2] -4.45% | [3] -6.4% | [4] -29.6% | [5] -0.15% | [6] 12.8%

CCOC(=O)c1cc(=O)c2cccc(C)c2[nH]1
inactive: [1] 2.3% | [2] 10.7% | [3] -0.95% | [4] -9.3% | [5] -2% | [6] 20.6%

N#Cc1c2nc3ccccc3nc2n2ccc3ccccc3c12
inactive: [1] -50% | [2] -61% | [3] -83.3% | [4] -13.1% | [5] -42.5% | [6] -71.7%

O=C1C(CO)=C[C@@H](O)[C@H]2O[C@@H]12
inactive: [1] 8.25% | [2] 1.5% | [3] 12.6% | [4] 6.8% | [5] 15.9% | [6] 17.4%

N=C(N)c1nc2ccccc2s1
inactive: [1] 6.2% | [2] -13.5% | [3] 17.4% | [4] 7.65% | [5] 24% | [6] 5.3%

NC(CC(=O)OCc1ccccc1)C(=O)OCc1ccccc1 (configuration not stated)
inactive: [1] 9.1% | [2] 9.3% | [3] 16.1% | [4] -5.9% | [5] 3.55% | [6] 4.15%

C[n+]1ccc2ccccc2c1C#N
inactive: [1] 2.55% | [2] 10.6% | [3] -3.75% | [4] -0.35% | [5] 0.35% | [6] 14.9%

O=[N+]([O-])c1ccc(/C=N\N=P(c2ccccc2)(c2ccccc2)c2ccccc2)cc1
inactive: [1] -6.25% | [2] 3.25% | [3] 12.8% | [4] 1.9% | [5] -4.65% | [6] -3.85%

CN(C)CCNC1=CC(=O)c2nc3ccccc3c3ccnc1c23
inactive: [1] 37% | [2] 14.2% | [3] 26.8% | [4] 27.9% | [5] 33.6% | [6] 27.4%

C/C(=N/NC(N)=O)c1c(C)c(Cl)cc(Cl)c1OCCCC(C)C
inactive: [1] -8.1% | [2] -3.05% | [3] 0.45% | [4] -6.1% | [5] 22.9% | [6] -10.6%

CC(NC(=O)CNP(=O)(c1ccccc1)c1ccccc1)C(=O)NC(Cc1ccccc1)C(=O)OCc1ccccc1 (configuration not stated)
inactive: [1] 9.8% | [2] 4.3% | [3] 20.1% | [4] -4.5% | [5] -9.55% | [6] 30.1%

N#C/C(=C/C=C/c1ccco1)C(N)=O
inactive: [1] 9.9% | [2] 1.65% | [3] 15.6% | [4] 10.6% | [5] -6.25% | [6] 13.4%

O=C(Nc1ccc(Cl)c(Cl)c1)Oc1ccc2ccccc2c1
inactive: [1] 13.4% | [2] 24.9% | [3] 34.5% | [4] -0.35% | [5] 4.1% | [6] 61.1%

Oc1ccc(Br)cc1CNC1CCCCC1
inactive: [1] 58.5% | [2] 31.8% | [3] 61.1% | [4] -9.9% | [5] 27.1% | [6] 24.1%

O=C1CC[C@@H](NC(=O)Cc2ccccc2)C(=O)N1
inactive: [1] -6.65% | [2] -19.3% | [3] -12.8% | [4] -6.75% | [5] 2.25% | [6] -9.1%

C/C(CC(=O)Nc1ccc(C)c(C)c1)=N\NC(N)=O
inactive: [1] -31.9% | [2] -28.6% | [3] -0.7% | [4] -5.35% | [5] -22% | [6] -24.2%

Cc1cccc(Cl)c1O
inactive: [1] 29.8% | [2] -7.1% | [3] 23.6% | [4] -23.8% | [5] -7.75% | [6] 18.2%

CCOC(=O)C1=C(Nc2ccc(Cl)c(Cl)c2)OC/C1=N\NC(=O)Cc1ccccc1
inactive: [1] -49.8% | [2] -22% | [3] -4.05% | [4] -12% | [5] -11.7% | [6] -35.4%

COc1ccc(C2S/C(=C\c3cccc([N+](=O)[O-])c3)C(=O)N2NC(=O)Cc2ccccc2)cc1 (configuration not stated)
inactive: [1] 0.65% | [2] -21.2% | [3] 3.85% | [4] -58.6% | [5] 36% | [6] 12.4%

N#CN=C(N(Cc1ccccc1)Cc1ccccc1)N(Cc1ccccc1)Cc1ccccc1
inactive: [1] -3.65% | [2] -12.4% | [3] -18.6% | [4] 20.6% | [5] 12.4% | [6] -14.1%

COC(=O)N/N=C(\c1ccc(OC)cc1)C(c1ccc(OC)cc1)C1(O)C(=O)Nc2c(C)cc(Cl)cc21 (configuration not stated)
inactive: [1] 20.1% | [2] 14.8% | [3] -4.35% | [4] -30.6% | [5] 18.6% | [6] 18.6%

CCC(=C(C#N)C#N)c1cc(OC)c(OC)c(OC)c1
inactive: [1] -43% | [2] -31.8% | [3] -24.2% | [4] -16.2% | [5] -26.5% | [6] -13.8%

c1ccc(-n2nnc3c2CCCC3)cc1
inactive: [1] -3.2% | [2] -1.6% | [3] -6.1% | [4] -23.8% | [5] -25.6% | [6] -1.65%

Cc1cc(C)c(/C=C/c2c(C)cc(C)cc2C)c(C)c1
inactive: [1] 9.25% | [2] -12.9% | [3] 4.2% | [4] -26.4% | [5] -4.45% | [6] -0.5%

N#C/C(=N/Nc1nc[nH]c1C(N)=O)C(=O)Nc1ccccc1
inactive: [1] 8.6% | [2] 20.9% | [3] 16.6% | [4] -0.1% | [5] -0.6% | [6] 26.1%

CCCC(O)(c1ccccc1)c1ccccc1
inactive: [1] 5.4% | [2] 2.95% | [3] -2.95% | [4] -6.4% | [5] -4.5% | [6] 4.5%

CC(C)n1nnnc1-c1ccccc1
inactive: [1] -6.45% | [2] -8.5% | [3] 2% | [4] -15.9% | [5] -3.1% | [6] 1.15%

CC=C(c1ccccc1)c1ccccc1
inactive: [1] -34% | [2] -25.2% | [3] -13.7% | [4] -10% | [5] -3.3% | [6] -15.2%

C1=C(c2ccccc2)C(c2ccccc2)=C(c2ccccc2)C(c2ccccc2)C(c2ccccc2)=N1 (configuration not stated)
inactive: [1] 2.75% | [2] 10.2% | [3] -2.95% | [4] 21.4% | [5] -2.5% | [6] 8.55%

O=c1oc2ccc(Br)cc2cc1-n1nnc2ccccc21
inactive: [1] -0.45% | [2] -6.55% | [3] 2.45% | [4] 0.6% | [5] 15.9% | [6] 5.55%

O=C1OC2C(O)C3CC1C2O3 (configuration not stated)
inactive: [1] -8.15% | [2] -6.05% | [3] -5.5% | [4] -6.85% | [5] -2.25% | [6] 0.45%

CC(=O)N(C(=O)CC(=O)NN)c1ccc(Cl)cc1
inactive: [1] -19.1% | [2] -21.3% | [3] 3.65% | [4] 26.3% | [5] 6.95% | [6] 26%

CSc1nc(-c2ccccc2)c(C(=O)NC(C)CN2CCCCC2)s1 (configuration not stated)
inactive: [1] 13.5% | [2] 5.15% | [3] 7.45% | [4] 11% | [5] -3.2% | [6] 11.1%

N#Cc1c(-c2ccccc2)c(-c2ccccc2)cc2c(=O)c3ccc(Cl)cc3[nH]c12
inactive: [1] -27.3% | [2] 3.25% | [3] -2.9% | [4] 12.4% | [5] 7.2% | [6] 2.4%

C1CC2CC1C13OC1C1(CC1)C1OC213 (configuration not stated)
inactive: [1] -4.5% | [2] 11.6% | [3] -40.5% | [4] -28.4% | [5] -20.2% | [6] -45.5%

CCOc1ccc(/C=C2\N=C(c3ccccc3)OC2=O)cc1OC
inactive: [1] 8.5% | [2] 12.5% | [3] 4% | [4] 0.75% | [5] 5.85% | [6] 2.4%

O=C(O)C(Cl)(c1ccccc1)c1ccccc1
inactive: [1] -6.5% | [2] -13% | [3] 7.5% | [4] -19.9% | [5] 3.55% | [6] -12.8%

ICC1OCOC2C(CI)OCOC12 (configuration not stated)
inactive: [1] 5.1% | [2] 1.3% | [3] -5.3% | [4] -1.8% | [5] 4.75% | [6] 9.5%

CCN(CC)CCOCCO
inactive: [1] -8.6% | [2] -16% | [3] -0.65% | [4] 11.7% | [5] 0.95% | [6] -2.15%

Cc1ccc(NC(=O)OCCN(C)C)cc1Cl
inactive: [1] -6.75% | [2] -25.8% | [3] 16.4% | [4] 11.1% | [5] 8.2% | [6] -4.6%
